“And” between values parts separate entries of the source, which are not always exact repeats. Equal entries are not always repeated. The campaign covered roughly 5,500 compounds. About 2,000 (36%) were called active. About 18% were inconclusive and are not listed. No stated cut-off is given here; in the data, active means normalized growth mostly below about 0.91 (no sharp cut-off); inconclusive means no clear call, values can overlap the other calls; inactive means mostly above about 0.92. This is one part of the list.
Experiment: chemical genetic growth profiling, strain panel (AID 1159580);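 further: tested at 20 µM; growth read once vehicle control cultures reached saturation at 30 °C; 1 = growth at the plate median or of vehicle wells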
Conditions: S. cerevisiae deletion strains, growth OD

Measured: normalized growth

CC(=O)OCC1=C(C(=O)O)N2C(=O)[C@@H](NC(=O)CCCC(N)C(=O)O)C2SC1 (some centres not stated)
inactive: locus YAL013W, strain DEP1, stronger effect = lower value 1.02 | locus YAL021C, strain ccr4, stronger effect = lower value 1.01 | locus YAL026C, strain drs2, stronger effect = lower value 1.01 | locus YAL030W, strain snc1, stronger effect = lower value 0.998 | locus YBL061C, strain skt5, stronger effect = lower value 0.997 | locus YBR009C, strain hhf1, stronger effect = lower value 1.02 | locus YBR021W, strain FUR4, stronger effect = lower value 0.998 | locus YBR023C, strain chs3, stronger effect = lower value 0.987 | locus YBR171W, strain sec66, stronger effect = lower value 1 | locus YBR229C, strain ROT2, stronger effect = lower value 1 | locus YBR231C, strain swc5, stronger effect = lower value 0.992 | locus YBR279W, strain paf1, stronger effect = lower value 0.989 | locus YCL011C, strain gbp2, stronger effect = lower value 1 | locus YCL016C, strain dcc1, stronger effect = lower value 0.988 | locus YCL029C, strain bik1, stronger effect = lower value 1.02 | locus YCL061C, strain MRC1, stronger effect = lower value 0.997 | locus YCL069W, strain vba3, stronger effect = lower value 0.997 | locus YCR088W, strain abp1, stronger effect = lower value 0.998 | locus YDL005C, strain med2, stronger effect = lower value 0.992 | locus YDL035C, strain GPR1, stronger effect = lower value 1.03 | locus YDL040C, strain nat1, stronger effect = lower value 0.99 | locus YDL074C, strain BRE1, stronger effect = lower value 1 | locus YDL101C, strain DUN1, stronger effect = lower value 1.01 | locus YDL134C, strain PPH21, stronger effect = lower value 1.01 | locus YDL185W, strain tfp1, stronger effect = lower value 1 | locus YDL192W, strain arf1, stronger effect = lower value 1.01 | locus YDR001C, strain nth1, stronger effect = lower value 0.99 | locus YDR069C, strain doa4, stronger effect = lower value 1.01 | locus YDR101C, strain arx1, stronger effect = lower value 1 | locus YDR137W, strain rgp1, stronger effect = lower value 0.985 | locus YDR150W, strain NUM1, stronger effect = lower value 1.02 | locus YDR159W, strain sac3, stronger effect = lower value 1.01 | locus YDR162C, strain NBP2, stronger effect = lower value 1.02 | locus YDR195W, strain ref2 0.963 | locus YDR297W, strain sur2, stronger effect = lower value 0.999 | locus YDR318W, strain mcm21, stronger effect = lower value 1.05 | locus YDR334W, strain swr1, stronger effect = lower value 0.996 | locus YDR335W, strain msn5, stronger effect = lower value 0.992 | locus YDR388W, stronger effect = lower value 0.986 | locus YDR392W, strain spt3, stronger effect = lower value 0.942 | locus YDR502C, strain sam2, stronger effect = lower value 1.04 | locus YEL003W, strain gim4, stronger effect = lower value 0.994 | locus YEL037C, strain rad23, stronger effect = lower value 0.99 | locus YEL061C, strain CIN8 (second series), stronger effect = lower value 0.991 | locus YEL061C, strain CIN8, stronger effect = lower value 1.01 | locus YER015W, strain faa2, stronger effect = lower value 0.993 | locus YER016W, strain bim1, stronger effect = lower value 0.999 | locus YER110C, stronger effect = lower value 0.994 | locus YER111C, strain swi4, stronger effect = lower value 0.995 | locus YER155C, strain BEM2 (second series), stronger effect = lower value 1 | locus YER155C, strain BEM2, stronger effect = lower value 1 | locus YER167W, strain BCK2, stronger effect = lower value 1.03 | locus YFR010W, strain ubp6, stronger effect = lower value 1.01 | locus YGL078C, strain dbp3, stronger effect = lower value 1.01 | locus YGL086W, strain mad1, stronger effect = lower value 1.04 | locus YGL167C, strain pmr1, stronger effect = lower value 0.992 | locus YGL173C, strain kem1, stronger effect = lower value 1.01 | locus YGL227W, strain vid30, stronger effect = lower value 0.994 | locus YGL240W, strain doc1, stronger effect = lower value 0.998 | locus YGL248W, strain PDE1, stronger effect = lower value 1 | locus YGL253W, strain hxk2, stronger effect = lower value 0.982 | locus YGR078C, strain PAC10, stronger effect = lower value 1.01 | locus YGR135W, strain pre9, stronger effect = lower value 1.06 | locus YGR229C, strain SMI1, stronger effect = lower value 1.01 | locus YGR252W, strain gcn5, stronger effect = lower value 1.04 | locus YHR013C, strain ard1, stronger effect = lower value 1.09 | locus YHR027C, strain rpn1, stronger effect = lower value 0.99 | locus YHR030C, strain SLT2, stronger effect = lower value 1.01 and 0.982 | locus YHR079C, strain IRE1 (second series), stronger effect = lower value 0.999 | locus YHR079C, strain IRE1, stronger effect = lower value 0.988 | locus YHR094C, strain hxt1, stronger effect = lower value 0.991 | locus YHR129C, strain ARP1, stronger effect = lower value 1 | locus YHR142W, strain chs7, stronger effect = lower value 0.994 | locus YHR200W, strain rpn10, stronger effect = lower value 1.02 | locus YIL066C, strain RNR3, stronger effect = lower value 1.04 | locus YIL073C, strain SPO22, stronger effect = lower value 1.25 | locus YIL125W, strain kgd1, stronger effect = lower value 1 | locus YIR030C, strain dcg1, stronger effect = lower value 1 | locus YJL092W, strain hpr5, stronger effect = lower value 0.993 | locus YJL095W, strain BCK1 (second series), stronger effect = lower value 0.99 | locus YJL095W, strain BCK1, stronger effect = lower value 1.01 | locus YJL115W, strain asf1, stronger effect = lower value 0.985 | locus YJL129C, strain trk1, stronger effect = lower value 1 | locus YJL134W, strain LCB3, stronger effect = lower value 1 | locus YJL154C, strain vps35, stronger effect = lower value 0.986 | locus YJL164C, strain tpk1, stronger effect = lower value 1.01 | locus YJL166W, strain qcr8, stronger effect = lower value 0.989 | locus YJL168C, strain set2, stronger effect = lower value 0.996 | locus YJL187C, strain SWE1 (second series), stronger effect = lower value 1.03 | locus YJL187C, strain SWE1, stronger effect = lower value 0.994 | locus YJR043C, strain POL32, stronger effect = lower value 1.01 | locus YJR066W, strain TOR1, stronger effect = lower value 0.942
